In general, inhibition refers to the change of the read-out against control, counted positive when it falls.

In all, about 5,000 compounds went through this assay and about 3,900 (78%) were called active. The set was probably picked from earlier hits. The list is a sample of the results. Unmarked numbers belong to inactive results. Rule as the data show it: active = inhibition above about 22%; inactive = the rest.

From PubChem BioAssay AID624504 (Sanford-Burnham Center for Chemical Genomics, 2012) come the findings set out here.

The nature of the test: fluorescence retest of MPTP screen hits in isolated mitochondria, single concentration (AID 624504).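 Also: 0% = DMSO vehicle and 100% = positive control.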 Conditions: membrane potential, Rhodamine 123 fluorescence, at 10 µM, stronger effect = higher value.
Take `COc1ccc(/C=C2/SC(=O)N(CCCCCC(=O)Nc3ccccc3C(=O)O)C2=S)cc1`: the inhibition is 46.1% (active).
With `CSc1nccc(NC(=O)c2ccc(C(C)(C)C)cc2)n1` the figure was 91.4% (active); with `O=C(NC1CCN(Cc2ccccc2)CC1)c1cc(Br)c(Br)[nH]1`, 9.55%; with `O=C(Nc1nc(-c2ccc3c(c2)OCO3)cs1)c1ccncc1`, 42.8% (active).
With `CC(C)N1C(=S)SC(C)(C)C1n1oc(=O)n(-c2ccc(Cl)c(Cl)c2)c1=O` (stereo unspecified) the figure was 80.6% (active); with `c1ccc2c(c1)C(=NC1CCCCC1)NC2=NC1CCCCC1`, 92.1% (active).
As to `Cc1nn(Cc2ccccc2)c2c1C(c1ccccc1)C(C#N)=C(N)O2` (stereo unspecified), the inhibition is -0.3%.
In the case of `O=C(Cc1c(F)cccc1Cl)Nc1ncc([N+](=O)[O-])s1`, the inhibition is 98.1% (active).
With `Nc1nnc(SCC(=O)Nc2ccc3nc(SCC(=O)Nc4ccccc4)sc3c2)s1`, the inhibition is 77.9% (active).
The value for `O=C(CSc1nc2ccc([N+](=O)[O-])cc2[nH]1)c1ccc(Cl)cc1` was 76.5% (active); that for `Cn1nccc1NC(=O)Nc1ccc(OC(F)(F)F)cc1` was 73.2% (active); that for `CCCCCCCCCCCCN1C(=O)CSC1c1cccnc1` (stereo unspecified) was 19.9%.
The value for `O=c1c2ccccc2nc2n1C(CSCc1ccccc1)CS2` (stereo unspecified) was 26.1% (active).
With `O=C(c1ccc(N2CCCC2=O)cc1)N1CCN(c2ccc(C(F)(F)F)cc2[N+](=O)[O-])CC1` the figure was 76% (active); with `O=[N+]([O-])c1ccc(NS(=O)(=O)c2ccccc2)c(Cl)c1`, 97.2% (active).
For `Cc1onc(-c2ccccc2)c1C(=O)NNC(=S)NC(=O)c1ccc(F)cc1`, the inhibition was 2.46%.
With `COc1ccc(C(=O)NC2CCCc3c2cnn3-c2cccc(C)c2C)c(OC)n1` (stereo unspecified) the figure was 84.1% (active).
With `COc1ccc(CNc2ncnc3ccccc23)cc1` the figure was 71.8% (active); with `CCNS(=O)(=O)c1ccc(NC(=O)Nc2cccc(C(F)(F)F)c2)cc1`, 73.9% (active); with `Cc1ccc(C)c(S(=O)(=O)N2CCN(c3ncnc4sccc34)CC2)c1`, 104% (active).
For the compound `O=[N+]([O-])c1cc(Cl)cc(/C=N/NC(=S)Nc2cc(S(=O)(=O)N3CCOCC3)ccc2Cl)c1O`, the inhibition is 5.99%.
With `FC(F)(F)c1cccc(NC(=S)Nc2cccc(Cl)c2)c1` the figure was 96.6% (active).
With `Cc1cc(C)cc(NC(=S)NCc2ccc(F)cc2)c1`, the inhibition was 57.4% (active).
With `O=C(NNC(=O)c1csc(-c2cccnc2)n1)Nc1ccc(Cl)cc1` the figure was 68.5% (active).
As to `N#C/C(=C(/O)Cc1cccc2ccccc12)c1nc2ccccc2s1`, the inhibition is 69.1% (active).
As for `Cc1ccc(CC(=O)Nc2ccc(OC(F)F)c(Cl)c2)cc1C`, the inhibition was 89.8% (active).
For the compound `Oc1c(Cl)cc(Cl)c(Cl)c1Cc1c(O)c(Cl)cc(Cl)c1Cl`, the inhibition is 16.1%.
The value for `CCn1c(CNC(=O)c2cc(OC)c(OC)c(OC)c2)cc2cc(C)ccc21` was 72.8% (active).
For `Cc1ccc(Nc2c3c(nc4ccccc24)CCC3)cc1`, the inhibition was 76.8% (active).
With `N/C(=N\OC(=O)Nc1ccc(Cl)c(Cl)c1)c1ncc(C(F)(F)F)cc1Cl` the figure was 118% (active); with `Cc1nc(CNS(=O)(=O)c2ccc(Oc3ccccc3)cc2)cs1`, 88.2% (active).
The value for `Cc1ccc2c(c1)C1CN(C)CCC1N2S(=O)(=O)c1ccc(Oc2ccc([N+](=O)[O-])cc2)cc1` (stereo unspecified) was -16.2%; that for `CCCCc1nc(NCCN)c(C#N)c2c1CSC(C)(C)C2` was -9.33%; that for `CC(=N\NC(=O)c1cc(Br)ccc1O)/C(=N/O)C(=O)Nc1ccccc1` was 78.4% (active).
As for `Cc1csc(NC(=S)Nc2cccc(Cl)c2)n1`, the inhibition is 73.4% (active).
With `COc1cc(CNCc2ccc(OC)c3ccccc23)cc(OC)c1OC` the figure was 75.8% (active); with `O=C(Nc1cccc(S(=O)(=O)Nc2ccc(Cl)cc2)c1)c1ccc2c(c1)OCCO2`, 80.9% (active).
With `O=C(Nc1nnc(SCc2c(Cl)cccc2Cl)s1)c1cccc([N+](=O)[O-])c1` the figure was 82.1% (active); with `CN(C)Cc1ccc(F)cc1Sc1cc(Cl)ccc1Cl`, -3.35%.
With `O=C1CCCN1CCCNC(=S)Nc1ccc(F)c(Cl)c1` the figure was 90.3% (active); with `Cn1nc(C(F)(F)F)c(C(=O)Nc2cccc(C(F)(F)F)c2)c1SCc1ccc(Cl)cc1`, 63.4% (active).
`CCc1cc2c(N3CCN(c4nnc(CC)s4)CC3)ncnc2s1`: the inhibition is 41.8% (active).
The value for `COc1ccc(/C=C(/CC(=O)Nc2ccc(C)cc2)c2nc3ccccc3s2)cc1` was -7.49%; that for `CCN1/C(=C\c2ccc3ccccc3[n+]2CC)Sc2cc(C)ccc21` was 96.3% (active).
With `NC(N)=N/N=C/c1ccc(Cl)c([N+](=O)[O-])c1` the figure was -8.15%; with `Cc1cc2ncn(CCCCOc3ccccc3)c2cc1C`, 36.7% (active); with `CN1CCN(CCNC(=O)Nc2ccc([N+](=O)[O-])cc2)CC1`, 75.1% (active).
Consider `Cc1ccc(F)cc1NC(=O)Cc1nn(C)c(=O)c2ccccc12`, for which the inhibition is 29.6% (active).
The value for `Cc1nc2c(OCc3ccc(Cl)cc3)cccn2c1N(C)Cc1cccs1` was 106% (active).
Regarding `Cc1cc(C=O)c(C)n1-c1ccc(NC2CCCCC2)c([N+](=O)[O-])c1`, the inhibition was 41.9% (active).
As to `FC(F)Oc1ccc(NC(=S)NCc2ccco2)cc1Cl`, the inhibition was 97.6% (active).
Take `Cc1nc2c(OCc3cccc(Cl)c3)cccn2c1N(C)CC1CC1`: the inhibition is 107% (active).
As for `O=C(Nc1nnc(SCc2ccc(Cl)cc2Cl)s1)C1COc2ccccc2O1` (stereo unspecified), the inhibition is 72.7% (active).
With `CCc1cc2c(NC3CCCC3)ncnc2s1` the figure was 59.8% (active); with `O=C1c2ccccc2C2=Nc3ccccc3SC(c3ccccc3F)C12` (stereo unspecified), 59% (active); with `O=C(Nc1cccc(-c2cccc(Cl)c2)c1)C1CCN(C2CCC2)CC1`, -9.69%.
With `COc1ccc2oc(-c3cccc(NC(=O)CSc4ccc(Cl)cc4)c3)nc2c1`, the inhibition is 70.8% (active).
Regarding `C[C@@H](CN1CCC[C@H]1CN1C(N)=NC[C@@H]1Cc1ccccc1)N1C[C@@H](Cc2ccccc2)N(CCCC2CCCC2)C1=N`, the inhibition was 7.61%.
The value for `Cc1cccc(NC(=O)Nc2cccc(Oc3c(F)c(F)c(F)c(F)c3F)c2)c1` was 62.1% (active); that for `COc1ccc(NS(=O)(=O)c2cc(NC(=O)CC(=O)c3ccc([N+](=O)[O-])cc3)ccc2C)cc1` was 66.5% (active).
On to `C=C1c2c(Cl)ccc(O)c2C(O)=C2C(=O)[C@]3(O)C(O)=C(C(N)=O)C(=O)[C@@H](N(C)C)[C@@H]3[C@@H](O)C12` (stereo partly specified), for which the inhibition was -13.7%.
